Measurements taken from PubChem BioAssay (NCI).
About 79,000 compounds went through this panel and 15% of them were active in at least one assay; those are over-represented in the sample as a whole. Calls of active or inactive are those of the source. Cut-off read from the data, not from the text of the source: active = growth inhibition above about 70%; inactive = the rest.

Legend:
[1] = NCI Yeast Anticancer Drug Screen. Data for the rad50 strain (AID 155);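 note: 0% = growth of vehicle-only cultures of the same strain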; settings: S. cerevisiae rad50 strain growth inhibition, hits give high values
How it was run: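 Growth of the mutant yeast was measured after compound exposure and referenced to vehicle-treated cultures.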

[2] = NCI Yeast Anticancer Drug Screen. Data for the mec2-1 strain (AID 157); settings: S. cerevisiae mec2-1 strain, hits give high values
How it was run: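 Cells of the genetically defined mec2-1 yeast strain are incubated with test compound. Inhibition of growth is calculated against vehicle-treated controls.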

[3] = NCI Yeast Anticancer Drug Screen. Data for the sgs1 mgt1 strain (AID 161);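 note: 0% = growth of cultures given vehicle only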; settings: S. cerevisiae sgs1 mgt1 strain, hits give high values
How it was run: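 Inhibition of yeast growth, normalised to vehicle-treated controls, is reported for a strain bearing genetic alterations in DNA damage repair.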

[4] = NCI Yeast Anticancer Drug Screen. Data for the cln2 rad14 strain (AID 165);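 note: 0% = growth equal to vehicle treated cultures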; settings: S. cerevisiae cln2 rad14 strain, hits give high values
How it was run: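 The screen exposed genetically defined yeast (cln2 rad14) to test compounds and scored growth inhibition relative to vehicle-treated controls.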

[5] = NCI Yeast Anticancer Drug Screen. Data for the bub3 strain (AID 167); settings: S. cerevisiae bub3 mutant strain, hits give high values
How it was run: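 Whole-cell yeast assay. The mutant strain was incubated with compounds, and growth inhibition was determined by comparison with vehicle-treated cells.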

[6] = NCI Yeast Anticancer Drug Screen. Data for the mlh1 rad18 strain (AID 175); settings: S. cerevisiae mlh1 rad18 strain growth inhibition, hits give high values
How it was run: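 Compound-treated yeast growth, normalised to vehicle controls. Strain bears defined DNA repair mutations.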

[7] = at 5.0 µM (retest, dose inferred, filed as 0.5)
[8] = at 50.0 µM (retest, dose inferred, filed as 5.0)

Measured: growth inhibition

CC(C)n1nnc2ccccc2c1=Nc1ccccc1
active: [1]; [8] 85% | [1]; at 50.0 µM 96.1% | [2]; [8] 95% | [2]; at 50.0 µM 97% | [3]; [8] 89% | [3]; at 50.0 µM 96.2% | [4]; at 50.0 µM 91.3% | [5]; at 50.0 µM 95.5% | [6]; [8] 90% | [6]; at 50.0 µM 96.5%
inactive: [1]; [7] 1% | [2]; [7] -6% | [3]; [7] -2% | [4]; [7] 6% | [4]; [8] 16% | [5]; [7] 0% | [5]; [8] 63% | [6]; [7] 16%

CCCOC(=O)C(S)C(S)C(=O)OCCC (configuration not stated)
inactive: [1]; [7] 23% | [1]; [8] 50% | [1]; at 50.0 µM 11.1% | [2]; [7] 2% | [2]; [8] 32% | [2]; at 50.0 µM 2.15% | [3]; [7] -16% | [3]; [8] 53% | [3]; at 50.0 µM 12.4% | [4]; [7] 19% | [4]; at 50.0 µM 40% | [5]; [7] 5% | [5]; at 50.0 µM 26.8% | [6]; [7] 2% | [6]; at 50.0 µM 48.2%
active: [4]; [8] 90% | [5]; [8] 94% | [6]; [8] 75%

O=C1C(C(O)(C(F)(F)Cl)C(F)(F)Cl)CCCC1C(O)(C(F)(F)Cl)C(F)(F)Cl (configuration not stated)
inactive: [5]; [7] 35%
active: [1]; [7] 95% | [1]; [8] 99% | [1]; at 50.0 µM 99.7% | [2]; [7] 97% | [2]; [8] 100% | [2]; at 50.0 µM 99.7% | [3]; [7] 95% | [3]; [8] 99% | [3]; at 50.0 µM 99.8% | [4]; [7] 79% | [4]; [8] 100% | [4]; at 50.0 µM 99.3% | [5]; [8] 99% | [5]; at 50.0 µM 99.7% | [6]; [7] 96% | [6]; [8] 99% | [6]; at 50.0 µM 99.6%

O=C(OCCC1CCCCC1)c1cc([N+](=O)[O-])cc([N+](=O)[O-])c1
inactive: [1]; [7] 4% | [2]; [7] 13% | [3]; [7] 10% | [4]; [7] 6% | [5]; [7] 5% | [6]; [7] 12%
active: [1]; [8] 79% | [1]; at 50.0 µM 83.1% | [2]; [8] 76% | [2]; at 50.0 µM 75% | [3]; [8] 70% | [3]; at 50.0 µM 90.3% | [4]; [8] 71% | [4]; at 50.0 µM 80.5% | [5]; [8] 82% | [5]; at 50.0 µM 88.5% | [6]; [8] 86% | [6]; at 50.0 µM 89.8%

Clc1ccc(CN2COc3c(cc(Cl)c4cccnc34)C2)c(Cl)c1
inactive: [1]; [7] 6% | [1]; at 50.0 µM 23.6% | [2]; [7] -20% | [2]; at 50.0 µM 22.9% | [3]; [7] -1% | [3]; at 50.0 µM -6.85% | [4]; [7] -9% | [4]; at 50.0 µM 46.1% | [5]; [7] 0% | [5]; at 50.0 µM 3% | [6]; [7] 0% | [6]; at 50.0 µM 1.4%
active: [1]; [8] 98% | [2]; [8] 91% | [3]; [8] 97% | [4]; [8] 97% | [5]; [8] 98% | [6]; [8] 95%

OCc1c(-c2cccc3ccccc23)sc(-c2cccc3ccccc23)c1CO
inactive: [1]; [7] 59% | [2]; [7] 20% | [3]; [7] 44% | [3]; [8] 56% | [4]; [7] 63% | [5]; [7] 39% | [6]; [7] 65%
active: [1]; [8] 74% | [1]; at 50.0 µM 90% | [2]; [8] 85% | [2]; at 50.0 µM 92.8% | [3]; at 50.0 µM 86.8% | [4]; [8] 81% | [4]; at 50.0 µM 86.6% | [5]; [8] 82% | [5]; at 50.0 µM 86.5% | [6]; [8] 70% | [6]; at 50.0 µM 88.4%

Clc1ccc(OCC2CO2)c(Cl)c1 (configuration not stated)
active: [1]; [8] 93% | [1]; at 50.0 µM 96.6% | [2]; at 50.0 µM 91.5% | [3]; [8] 82% | [3]; at 50.0 µM 92.2% | [4]; at 50.0 µM 86.5% | [6]; [8] 84% | [6]; at 50.0 µM 96.8%
inactive: [1]; [7] 43% | [2]; [7] -17% | [2]; [8] 40% | [3]; [7] 40% | [4]; [7] 5% | [4]; [8] 40% | [5]; [7] 6% | [5]; [8] -7% | [5]; at 50.0 µM 14.9% | [6]; [7] 16%

CCCCNCCCNCCCNC(=O)c1csc(-c2csc(CCNC(=O)C(NC(=O)C(C)C(O)C(C)NC(=O)C(NC(=O)c3nc(C(CC(N)=O)NCC(N)C(N)=O)nc(N)c3C)C(OC3OC(CO)C(O)C(O)C3OC3OC(CO)C(O)C(OC(N)=O)C3O)c3cnc[nH]3)C(C)O)n2)n1 (configuration not stated)
active: [1]; [7] 97% | [1]; [8] 99% | [1]; at 50.0 µM 93% | [2]; [7] 98% | [2]; [8] 99% | [2]; at 50.0 µM 93.8% | [3]; [7] 96% | [3]; [8] 98% | [3]; at 50.0 µM 94% | [4]; [7] 95% | [4]; [8] 94% | [4]; at 50.0 µM 91.9% | [5]; [7] 97% | [5]; [8] 98% | [5]; at 50.0 µM 93.9% | [6]; [7] 98% | [6]; [8] 99% | [6]; at 50.0 µM 92.7%

O=C1Nc2ccccc2SC1c1ccccc1 (configuration not stated)
active: [1]; [8] 97% | [1]; at 50.0 µM 98.2% | [2]; [8] 99% | [2]; at 50.0 µM 99.6% | [3]; [8] 99% | [3]; at 50.0 µM 99.5% | [4]; [8] 99% | [4]; at 50.0 µM 98.8% | [5]; [8] 98% | [5]; at 50.0 µM 99.3% | [6]; [8] 99% | [6]; at 50.0 µM 98.8%
inactive: [1]; [7] 3% | [2]; [7] 15% | [3]; [7] -2% | [4]; [7] 10% | [5]; [7] 19% | [6]; [7] 10%
